Only a sample is shown.
aSyn 5UTR act = Activators via SNCA 5'UTR binding, MLPCN. activity score, % (tested at 7.5 µM), hits read low. 300,000 compounds, 7.1% hits. alpha-synuclein 5'UTR reporter, activators screen; in the data active = activity score below about -60%
Numbers stand for hits; - = inactive.

SMILES | aSyn 5UTR act
COc1ccc(-c2nnc(-c3ccc(F)cc3)o2)cc1 | -152
COc1ccc(Nc2oc(-c3cccs3)nc2C#N)cc1 | -171
Cc1csc(SCc2nnc(-c3ccccc3Br)o2)n1 | -88
COc1ccc(-c2nc3ccccc3n2OC(C)C(=O)O)cc1 (stereo not drawn) | -196
O=C(COC(=O)CCN1C(=O)/C(=C\C=C\c2ccccc2)SC1=S)Nc1ccc(Br)cc1 | -
COC(=O)c1cccc(NC(=O)c2onc3c2CCCC3)c1 | -
CCOc1ccc(NC(=O)c2cccs2)c([N+](=O)[O-])c1 | -219
CCn1cnc2cc(NCc3ccc(OC)cc3)ccc21 | -100.7
Cc1cc(C)n(-c2nc3ccccc3s2)n1 | -168
COc1cccc(OCc2cc(C(=O)N3CCNC(=O)C3Cc3ccccc3)no2)c1 (stereo not drawn) | -74
O=[N+]([O-])c1cc(-c2nnc(C34CC5CC(CC(C5)C3)C4)o2)cc([N+](=O)[O-])c1 | -96.6
O=C(Nc1cccc(F)c1)Nc1cccc(Cl)c1 | -84
Cc1nc(/C(N)=N/OC(=O)c2ccccc2Cl)c(C(F)(F)F)o1 | -131
CCOc1ccc(/C=N/NC(=O)c2ccccc2NC(=O)c2ccc(OC)cc2)cc1 | -71
Nc1ccc2oc(-c3cccs3)nc2c1 | -88.8
CCCC(=O)NC(c1ccc2c(c1)OCO2)c1cc(Cl)c2cccnc2c1O (stereo not drawn) | -
CCCc1sc(N/N=C/c2ccccn2)nc1-c1ccc(Br)cc1 | -
Cc1c(O)ccc(/C(Cc2ccc3ccccc3n2)=N\O)c1O | -76
Cc1nn(C)c(C)c1/C=C(/C(=O)C(C)(C)C)n1cncn1 | -
COc1cc(C(=O)N/N=C/c2sccc2C)cc(OC)c1OC | -
O=C(NN/C(=N/S(=O)(=O)c1ccc(Cl)cc1)c1ccccc1)c1cccc(Cl)c1 | -124
COC(=O)C1C(=O)c2c([nH]c(C(=O)OC3CCCC3C)c2C)CC1C (stereo not drawn) | -168.2
CC(=O)c1ccc(NC(=O)c2cccc(S(=O)(=O)N3CCN(C)CC3)c2)cc1 | -112
CCc1c(C)sc(NC(=O)c2cccs2)c1C#N | -157.5
CNc1oc(-c2ccc(OCc3ccccc3)cc2)nc1C#N | -96
SMILES | aSyn 5UTR act
Cc1cc(C(=O)COC(=O)c2ccc(Cl)c(S(N)(=O)=O)c2)c(C)n1CC1CCCO1 (stereo not drawn) | -104.0
Fc1ccccc1Nc1nc2ccccc2n2nnnc12 | -146
Cn1c2ccccc2c2ncn(CCC3=CCCCC3)c(=O)c21 | -158
COc1ccc(N2C(=O)c3ccccc3NC23CCCC3)cc1 | -89.8
COc1ccccc1C(=O)Nc1ccc2c(C)cc(=O)oc2c1 | -154
C=CCSc1nnc2nc3[nH]c4c(C)cccc4c3nn12 | -75
N#Cc1cnc2sc3ccccc3n2c1=N | -68.0
Cc1cccc(C)c1OCc1cc(C(=O)N2CCC(C3CCCCC3)C2)no1 (stereo not drawn) | -159
Cc1cc(C)cc(NC(=O)/C=C/c2ccc([N+](=O)[O-])s2)c1 | -243.9
CC(On1c(-c2ccccc2)nc2ccc(Cl)cc21)C(=O)O (stereo not drawn) | -62
Cc1cccnc1NC(=S)Nc1ccc(Cl)c(Cl)c1 | -142
Cc1cc(C)c(S(C)(=O)=O)c(S(=O)(=O)c2ccc(Cl)cc2)n1 | -87
CC1=NN(C(N)=S)C(=O)C1N=Nc1ccc(Cl)cc1Cl (stereo not drawn) | -184
CCC(=O)c1ccc(N2CCN(C(=O)c3cccs3)CC2)c(F)c1 | -103
Nc1cccn2c(-c3ccc(Cl)cc3)cnc12 | -259.6
Cc1ccc(NC(=O)c2onc(C)c2Cl)cc1 | -150.6
O=C(CCl)Nc1ccccc1Sc1ccc(Cl)cc1 | -
Cc1ccc(C(=O)COC(=O)c2ccc(O)cc2)cc1 | -182
COc1ccc(N2C(=O)c3ccccc3NC2c2ccc(OC)c(CSc3ccccn3)c2)cc1 (stereo not drawn) | -89.0
c1cncc(-c2nc3cc4ccccc4cc3[nH]2)c1 | -79
Cc1ccccc1NC(=O)Nc1nc2ccc(S(C)(=O)=O)cc2s1 | -85.3
COC(=O)Cc1ccc(NC(=O)c2ccc(Br)o2)cc1 | -152.8
O=C(/C=C\Nc1ccc2c(c1)OCO2)c1ccc2c(c1)OCO2 | -175
O=c1oc2ccccc2n1CSc1nc2ccccc2s1 | -99
O=C(CCc1nnc(CCCc2ccccc2)o1)N1CCCCCC1 | -149
SMILES | aSyn 5UTR act
Cc1ccc2nc(SC(C)C(=O)N3CCCC3)[nH]c2c1 (stereo not drawn) | -75
CC1CCCCN1C(=O)CSc1ccc(-c2ccc(F)cc2)nn1 (stereo not drawn) | -76.4
CC(=O)OCc1nc2ccccc2s1 | -136.1
Cc1ccc(-c2nc3ccccc3s2)cc1S(=O)(=O)N1CCOCC1 | -66
CCOC(=O)c1cccc(NC(=O)c2cccs2)c1 | -64.9
CCS(=O)(=O)Nc1ccc(C2=NN(C(=S)Nc3ccccc3)C(c3ccco3)C2)cc1 (stereo not drawn) | -81
Cc1cc(C(=O)O)ccc1N/C=C1\CCCC(C)C1=O (stereo not drawn) | -131
Cc1cc(C(=O)Nc2ccc(Br)cc2)cs1 | -130
Cc1cc(C(=O)Nc2nnc(C3CCCCC3)s2)no1 | -63
CCOC(=O)COn1c(-c2cccc(Cl)c2)nc2ccc([N+](=O)[O-])cc21 | -192
O=C(c1ccc2c(Cl)c3c(nc2c1)CCCC3)N1CCC(N2CCCCC2)CC1 | -89
COc1ccccc1N1CCN(C(=O)C2c3ccccc3Oc3ccccc32)CC1 | -
CCOC(=O)Nc1nnc(/C=C/c2ccc(OC)cc2)s1 | -94
O=C(O)c1ccccc1N/N=C/c1cc(Br)cc(Br)c1O | -111
Fc1c(F)c(C(F)(F)F)c(F)c(F)c1N/N=C\c1cccs1 | -73
CCc1cc(C(=O)Cc2nc3ccccc3[nH]2)c(O)cc1O | -183.4
Cc1cc(C)n(-c2nc(-c3ccc(Cl)cc3)cs2)n1 | -93
Cc1[nH]n(-c2ccccc2)c(=O)c1N=Nc1ccccc1 | -182.3
C=C(C)C1CC=C(C)/C(=N/NC(=O)c2cccs2)C1 (stereo not drawn) | -124.0
O=C1C=C(c2cccs2)C[C@H](c2ccccc2)[C@H]1n1nnc([N+](=O)[O-])n1 | -
CC(C)n1cnc2cc(NCc3ccco3)ccc21 | -109.0
CC1CCCC/C1=N\NC(=S)Nc1ccccc1 (stereo not drawn) | -131.5
COC(=O)C1=C(NC(=O)c2ccc(C)c(C)c2)CCS1 | -76.3
Cc1ccc(CSc2nnc(SCC(=O)N/N=C/c3c(C)nn(-c4ccccc4)c3C)s2)cc1 | -114.5
O=C(c1cc2cc(Br)ccc2[nH]1)N1CCc2ccccc21 | -75.8
SMILES | aSyn 5UTR act
CC(=O)N1N=C(c2ccc(C)cc2)OC1c1ccc(C(C)C)cc1 (stereo not drawn) | -181.7
COc1ccc(/C(N)=N/OC(=O)c2ccco2)cc1 | -
Oc1ccc(C=Nc2ccccc2-c2nc3ccccc3[nH]2)c(O)c1 | -125
CCCNC(=O)OCCC12CC3CC(CC(C3)C1)C2 | -92
COC(=O)/C(=C1/Oc2ccc(C)cc2S1)C(F)(F)F | -152
NS(=O)(=O)c1ccc(N/N=C/C=C/c2ccccc2[N+](=O)[O-])cc1 | -177
Cc1cccc(OCCn2nnc3ccccc32)c1C | -179.9
CCN(CC)C(=O)CSc1nc(N)c2c3c(sc2n1)CC(C)CC3 (stereo not drawn) | -85
Cc1occc1C(=O)N/N=C/c1ccc(Br)s1 | -149.0
CCOC(=O)c1oc2ccc(CNCCO)c(Cl)c2c1C | -62.8
O=C(NCCSc1ccccc1)c1cccnc1 | -99.9

Screening data from PubChem.
